Read-out in experiment [1]: Transforming growth factor beta 1 (TGFb1), TGFB1 (gene 7040)
Put plainly: BSK_KF3CT_TGFb1: BioMAP Diversity Plus: KF3CT Assay for Transforming growth factor beta 1 (TGFb1) Biomarker Activity (AID 2283072). As to conditions: primary human keratinocytes with fibroblasts; actives raise or lower the signal. An outline of the steps: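 Human keratinocyte/foreskin fibroblast co-culture; TGF-b1 measured by ELISA 24 h after dosing, fitted bidirectionally versus DMSO. Cytotoxicity checked in parallel cultures by total protein (SRB staining, 560 nm).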

Read-out in experiment [2]: C-C motif chemokine 2 (Homo sapiens) (UniProt P13500)
Put plainly: BSK_KF3CT_MCP1: BioMAP Diversity Plus: KF3CT Assay for Monocyte Chemoattractant Protein 1 (MCP1/CCL2) Biomarker Activity (AID 2283073). As to conditions: primary human keratinocytes with fibroblasts; actives raise or lower the signal. An outline of the steps: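 KF3CT skin co-culture (keratinocytes/foreskin fibroblasts), 24 h post-dose; MCP-1 by ELISA; gain/loss of signal fit bidirectionally vs DMSO baseline.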

Read-out in experiment [3]: Matrix Metallopeptidase 9 (MMP9), MMP9 (gene 4318)
Put plainly: BSK_KF3CT_MMP9: BioMAP Diversity Plus: KF3CT Assay for Matrix Metallopeptidase 9 (MMP9) Biomarker Activity (AID 2283074).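 For AC50: MMP9 protein level quantified by ELISA in the co-culture.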 As to conditions: primary human keratinocytes with fibroblasts; actives raise or lower the signal. An outline of the steps: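 Human keratinocyte and foreskin fibroblast co-culture exposed to chemicals for 24 h; MMP9 biomarker measured by ELISA, bidirectional fitting relative to DMSO; cytotoxicity tracked by SRB total protein staining in parallel cultures.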

Read-out in experiment [4]: CD40, CD40 (gene 958)
Description: BSK_LPS_CD40: BioMAP Diversity Plus: LPS Assay for CD40 Biomarker Activity (AID 2283076). As to conditions: primary human HUVEC with PBMC; actives raise or lower the signal. In outline:
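ELISA readout of CD40 in HUVEC/PBMC co-culture (BSK_LPS system), 24 h post-dosing; bidirectional curve fit, DMSO baseline; parallel SRB total-protein staining for cytotoxicity.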

Read-out in experiment [5]: E-selectin (Homo sapiens) (UniProt P16581)
Description: BSK_LPS_Eselectin: BioMAP Diversity Plus: LPS Assay for Eselectin Biomarker Activity (AID 2283077). The settings on record: primary human HUVEC with PBMC; actives raise or lower the signal. An outline of the steps:
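ELISA readout of E-selectin, 24 h post-dose, HUVEC + PBMC co-culture (LPS system). Gain or loss of signal vs DMSO baseline, bidirectional fit.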

Read-out in experiment [6]: Interleukin-8 (IL8), CXCL8 (gene 3576)
Description: BSK_LPS_IL8: BioMAP Diversity Plus: LPS Assay for Interleukin-8 (IL8) Biomarker Activity (AID 2283078). The settings on record: primary human HUVEC with PBMC; actives raise or lower the signal. In outline:
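HUVEC + PBMC co-culture, LPS-activated; test chemicals dosed, IL-8 read by ELISA at 24 h. Bidirectional curve fit vs DMSO baseline (gain or loss of signal).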

A short description of experiment [7]: BSK_LPS_SRB: Viability Assessment in the BioMAP Diversity Plus: LPS Assay (AID 2283079).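 Note: total protein by sulforhodamine B absorbance as a cytotoxicity measure; measured one day after compound addition; fitted in both directions against DMSO so loss or gain of signal counts.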 As to conditions: primary human HUVEC with PBMC. An outline of the steps:
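HUVEC + PBMC co-culture, LPS-stimulated; compound 24 h. 10% TCA fix, 0.1% SRB stain, A560. Bidirectional fit vs DMSO.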

Read-out in experiment [8]: Interleukin-1 alpha (IL1a), IL1A (gene 3552)
Put plainly: BSK_LPS_IL1a: BioMAP Diversity Plus: LPS Assay for Interleukin-1 alpha (IL1a) Biomarker Activity (AID 2283080). As to conditions: primary human HUVEC with PBMC; actives raise or lower the signal. An outline of the steps: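 HUVEC/PBMC co-culture, LPS system; 24 h after dosing; IL-1a by ELISA; gain or loss of signal fitted bidirectionally vs DMSO baseline.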

Read-out in experiment [9]: Monocyte Chemoattractant Protein-1 (MCP1), CCL2 (gene 6347)
Description: BSK_LPS_MCP1: BioMAP Diversity Plus: LPS Assay for Monocyte Chemoattractant Protein-1 (MCP1) Biomarker Activity (AID 2283081). As to conditions: primary human HUVEC with PBMC; actives raise or lower the signal. In outline:
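ELISA read-out of MCP-1 after 24 h chemical dosing of a human umbilical vein endothelial cell/peripheral blood mononuclear cell co-culture stimulated with LPS. Gain or loss of signal fitted relative to DMSO controls.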

A short description of experiment [10]: BSK_LPS_PGE2: BioMAP Diversity Plus: LPS Assay for Prostaglandin E2 (PGE2) Biomarker Activity (AID 2283082).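 For AC50: secreted prostaglandin E2 measured by ELISA in LPS-stimulated co-culture.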 The settings on record: primary human HUVEC with PBMC; actives raise or lower the signal. In outline:
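HUVEC plus human PBMC co-culture stimulated with LPS; secreted PGE2 quantified by ELISA 24 h after chemical dosing. Activity fitted bidirectionally against DMSO baseline; parallel SRB staining (0.1% SRB after 10% TCA fixation, 560 nm) flags overt cytotoxicity.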

Read-out in experiment [11]: Macrophage colony-stimulating factor (MCSF), CSF1 (gene 1435)
Description: BSK_LPS_MCSF: BioMAP Diversity Plus: LPS Assay for Macrophage colony-stimulating factor (MCSF) Biomarker Activity (AID 2283083). As to conditions: primary human HUVEC with PBMC; actives raise or lower the signal. An outline of the steps: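 HUVEC + PBMC co-culture (human primary), 24 h post-dose; M-CSF by ELISA; gain/loss of signal fitted bidirectionally vs DMSO baseline.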

Read-out in experiment [12]: Tissue Factor, F3 (gene 2152)
Description: BSK_LPS_TissueFactor: BioMAP Diversity Plus: LPS Assay for Tissue Factor Biomarker Activity (AID 2283084). As to conditions: primary human HUVEC with PBMC; actives raise or lower the signal. An outline of the steps:
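HUVEC/PBMC co-culture, LPS-activated; CD142 ELISA read 24 h post-dose; bidirectional curve fit vs DMSO negative control.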

Read-out in experiment [13]: Vascular cell adhesion molecule 1 (VCAM1), VCAM1 (gene 7412)
Description: BSK_LPS_VCAM1: BioMAP Diversity Plus: LPS Assay for Vascular cell adhesion molecule 1 (VCAM1) Biomarker Activity (AID 2283086). As to conditions: primary human HUVEC with PBMC; actives raise or lower the signal. In outline: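 Human umbilical vein endothelial cells co-cultured with PBMC and stimulated with LPS; VCAM-1 measured by ELISA 24 h after dosing. Bidirectional curve fitting against DMSO baseline; cytotoxicity tracked in parallel by SRB total-protein staining.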

Read-out in experiment [14]: CD38, CD38 (gene 952)
Description: BSK_SAg_CD38: BioMAP Diversity Plus: SAg Assay for CD38 Biomarker Activity (AID 2283087). The settings on record: primary human HUVEC with PBMC; actives raise or lower the signal. In outline:
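Human HUVEC plus PBMC co-culture stimulated with superantigen; CD38 measured by ELISA 24 h after chemical dosing. Fluorescence read-out, bidirectional fit against DMSO; cytotoxicity tracked in parallel by SRB and Alamar Blue.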

Read-out in experiment [15]: CD40, CD40 (gene 958)
Description: BSK_SAg_CD40: BioMAP Diversity Plus: SAg Assay for CD40 Biomarker Activity (AID 2283088). As to conditions: primary human HUVEC with PBMC; actives raise or lower the signal. In outline: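 HUVEC/PBMC co-culture, 24 h post-dose; CD40 by ELISA, fluorescence intensity; bidirectional fit vs DMSO negative control.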

Read-out in experiment [16]: CD69, CD69 (gene 969)
Put plainly: BSK_SAg_CD69: BioMAP Diversity Plus: SAg Assay for CD69 Biomarker Activity (AID 2283089).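 For AC50: cell surface CD69 protein quantified by ELISA with fluorescence detection.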 The settings on record: primary human HUVEC with PBMC; actives raise or lower the signal. In outline: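 ELISA, fluorescence read-out: CD69 on human umbilical vein endothelial cell + PBMC co-culture, 24 h post-dosing. Gain or loss of signal fitted bidirectionally against DMSO baseline.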

Read-out in experiment [17]: Monocyte Chemoattractant Protein-1 (MCP1), CCL2 (gene 6347)
Put plainly: BSK_SAg_MCP1: BioMAP Diversity Plus: SAg Assay for Monocyte Chemoattractant Protein-1 (MCP1) Biomarker Activity (AID 2283090). As to conditions: primary human HUVEC with PBMC; actives raise or lower the signal. In outline:
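MCP-1 levels in the endothelial–PBMC SAg co-culture were quantified by ELISA at 24 h post-dosing; both increases and decreases versus DMSO scored. Cytotoxicity monitored by SRB total protein in parallel cultures.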

Read-out in experiment [18]: E-selectin (Homo sapiens) (UniProt P16581)
Put plainly: BSK_SAg_Eselectin: BioMAP Diversity Plus: SAg Assay for Eselectin Biomarker Activity (AID 2283091). The settings on record: primary human HUVEC with PBMC; actives raise or lower the signal. An outline of the steps:
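E-selectin ELISA readout at 24 h post-dosing in human umbilical vein endothelial cell/PBMC co-culture; gain or loss of signal fitted relative to DMSO baseline.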

Read-out in experiment [19]: Tumor necrosis factor (Homo sapiens) (UniProt P01375)
Description: BSK_LPS_TNFa: BioMAP Diversity Plus: LPS Assay for Tumour Necrosis Factor alpha (TNFa) Biomarker Activity (AID 2283085). As to conditions: primary human HUVEC with PBMC; actives raise or lower the signal. An outline of the steps: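 Human umbilical vein endothelial cells co-cultured with PBMC and stimulated with LPS. TNFa was measured by ELISA 24 h after chemical dosing, fitted bidirectionally relative to DMSO.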

Read-out in experiment [20]: urokinase plasminogen activator (uPA), PLAU (gene 5328)
Put plainly: BSK_KF3CT_uPA: BioMAP Diversity Plus: KF3CT Assay for urokinase plasminogen activator (uPA) Biomarker Activity (AID 2283075). As to conditions: primary human keratinocytes with fibroblasts; actives raise or lower the signal. An outline of the steps: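 Primary human keratinocyte/foreskin fibroblast co-culture exposed to chemical; uPA measured by ELISA at 24 h. Bidirectional fit versus DMSO, with parallel SRB total-protein staining for cytotoxicity.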

Outcome and AC50 data for three molecules are collected here from PubChem BioAssay (EPA / NIEHS).

Each structure is given as a SMILES string. Active and inactive are the calls of the source. Rule for the calls: active = hit-call score of the fitted dose curve at least 0.9, where 1 is the maximum; inactive = score below 0.9.

E-selectin (Homo sapiens), sequence (P16581 whole entry, looked up): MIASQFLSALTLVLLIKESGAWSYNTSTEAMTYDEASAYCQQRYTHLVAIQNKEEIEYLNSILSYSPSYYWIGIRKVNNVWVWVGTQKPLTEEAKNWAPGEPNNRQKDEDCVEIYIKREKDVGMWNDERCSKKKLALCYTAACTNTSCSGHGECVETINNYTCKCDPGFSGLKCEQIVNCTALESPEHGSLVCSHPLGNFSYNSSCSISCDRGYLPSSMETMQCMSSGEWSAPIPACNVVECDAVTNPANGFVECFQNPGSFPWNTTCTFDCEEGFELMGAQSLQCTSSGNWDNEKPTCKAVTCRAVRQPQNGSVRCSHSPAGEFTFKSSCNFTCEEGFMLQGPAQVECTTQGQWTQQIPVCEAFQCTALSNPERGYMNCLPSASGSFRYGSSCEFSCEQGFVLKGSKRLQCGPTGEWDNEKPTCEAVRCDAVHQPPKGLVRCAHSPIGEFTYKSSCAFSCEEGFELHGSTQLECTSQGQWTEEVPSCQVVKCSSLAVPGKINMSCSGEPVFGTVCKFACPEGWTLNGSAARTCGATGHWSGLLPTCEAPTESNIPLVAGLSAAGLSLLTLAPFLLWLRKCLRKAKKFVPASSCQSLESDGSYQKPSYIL
Tumor necrosis factor (Homo sapiens), sequence (P01375 whole entry, looked up): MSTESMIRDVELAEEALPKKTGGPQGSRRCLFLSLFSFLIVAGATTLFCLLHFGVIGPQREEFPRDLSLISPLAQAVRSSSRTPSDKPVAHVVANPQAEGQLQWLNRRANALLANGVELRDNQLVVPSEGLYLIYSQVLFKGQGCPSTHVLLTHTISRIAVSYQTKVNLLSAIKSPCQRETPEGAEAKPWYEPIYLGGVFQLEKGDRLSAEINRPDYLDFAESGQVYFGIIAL

Turning to `C#CCOC(=O)[C@@H](C)Oc1ccc(Oc2ncc(Cl)cc2F)cc1`, the outcome in experiment [1], in experiment [2], in experiment [3], in experiment [4], in [5] and in experiment [6] was inactive. Also, the result in experiment [7], in experiment [8], in experiment [9], in [10], in [11] and in experiment [12] was inactive. Further, the result in experiment [13], in experiment [14], in experiment [15], in experiment [16], in [17] and in experiment [18] was inactive.
As for `O=C(Nc1ccc([N+](=O)[O-])cc1Cl)c1cc(Cl)ccc1O`, the result in experiment [1], in experiment [5] and in [12] was inactive. The AC50 (commonly the midpoint of the concentration-response curve, whichever way the signal moves) in experiment [2] was 148 nM (active); in [3] it was 313 nM (active); in experiment [4], 161 nM (active); in experiment [6], 470 nM (active); in [7] it was 445 nM (active); in experiment [8] it was 109 nM (active). In addition, the half-maximal activity concentration (AC50) in [10] was 178 nM (active); in [11], 148 nM (active); in experiment [19], 583 nM (active); in experiment [13], 175 nM (active); in experiment [14], 148 nM (active); in [15], 170 nM (active). The AC50 in experiment [16] was 335 nM (active); in [17], 148 nM (active); in experiment [18], 148 nM (active).
With `CCCOC(=O)NCCCN(C)C`, the result in experiment [1], in experiment [2], in experiment [3], in [20], in [4] and in experiment [5] was inactive. The result in experiment [6], in experiment [7], in [8], in [9], in experiment [10] and in experiment [11] was inactive. Also, the result in experiment [12], in experiment [19], in experiment [13], in experiment [14], in experiment [15] and in experiment [16] was inactive. Further, the outcome in experiment [17] and in experiment [18] was inactive.
